Each structure is given as a SMILES string.

The assay can be described thus: viability loss with induced miR-34 in A549 – imaging, A549 dox-inducible miR-34, nuclei and caspase counts, primary screen (AID 1347080). Also: test concentration not given here. The following applies: A549 miR-34 inducible, Hoechst nuclei count, 48 h; measured here: relative caspase fold change +Dox/-Dox.
In the case of `O=C(CN=C(c1ccccc1)c1ccccc1)OCc1ccccc1`, the fold change was 1.1. In the case of `CCCCC[C@@H](O)/C=C/[C@@H]1[C@H](C/C=C\CCCC(=O)O)[C@@H](O)C[C@H]1O`, the fold change stood at 1.39.

On to `CCCCCCCCCCCCCCCC(=O)OC[C@H](COP(=O)([O-])OCC[N+](C)(C)C)OC(=O)CCCCCCCCCCCCCCC`, for which the fold change was 0.572.

Consider `CCCCC(C)(O)C/C=C/[C@H]1[C@H](O)CC(=O)[C@H]1CCCCCCC(=O)OC` (some centres undefined), for which the fold change turned out to be 1.88.

With `CCCCCC/C=C\CCCCCCCCCCOC(C)=O`, the fold change is 0.538. `O=C(O)CCC/C=C\C[C@H]1[C@@H](O)CC(=O)[C@@H]1/C=C/[C@@H](O)COc1cccc(C(F)(F)F)c1`: the fold change worked out at 1.13. Consider `CCCCC/C=C\C=C\C(O)CCCCCCCC(=O)OC[C@@H](COC(=O)CCCCCCC/C=C\C=C\C(O)CCCCC)OC(=O)CCCCCCC/C=C\C=C\C(O)CCCCC` (some centres undefined), for which the fold change is 1.09. Regarding `CCCCCCCC/C=C\CCCCCC(=O)O`, the fold change amounted to 0.407. Take `CCCCC[C@H](O)CC[C@@H]1[C@@H](C/C=C\CCCC(=O)O)[C@@H](O)C[C@H]1O`: the fold change was found to be 1.41.

Take `CCCCCCCCCCCCCCCCCC(=O)NCCS(=O)(=O)O`: the fold change came to 0.61. Regarding `COc1cc(/C=C/c2ccc(Cl)cc2)cc(OC)c1`, the fold change came out at 0.802.

Regarding `C/C(O)=C1\C(=O)[C@@H]2[C@H]3c4c[nH]c5cccc(c45)C[C@H]3C(C)(C)N2C1=O`, the fold change amounted to 0.893.

For `CCCCC[C@H](O)/C=C/[C@@H]1[C@H]2CC(CCCCC(=O)O)O[C@H]2C[C@H]1O` (some centres undefined), the fold change stood at 1.39. For the molecule `CCCCC/C=C\C/C=C\C/C=C\C/C=C\CCCC(=O)NC[C@]1(C)CCC[C@]2(C)c3ccc(C(C)C)cc3CC[C@@H]12`, the fold change came out at 1.27.

Source of the values: PubChem BioAssay.
